This passage reports Potency, viability (% of control) and viability, % of control results from PubChem BioAssay (NCATS).

Experiment [1] can be described thus: Viability qHTS for spleen associated tyrosine kinase inhibitor (SYKi) naive MV4-11 cells (AID 1963823). Further: nearly all actives have a fitted effect of over 40% in size. The note with it: MV4-11 AML viability, CellTiter-Glo luminescence, 72 h; series mostly up to 45 µM. Summed up:
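Seeding of 500 SYKi-naive MV4-11 cells per well onto pre-dispensed compounds preceded a 72 hr incubation at 37 C. Luminescent CellTiter-Glo signal, read after 10 min at room temperature, reflected viable cells.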

Experiment [2] is described as follows: Viability qHTS for spleen associated tyrosine kinase inhibitor (SYKi) drug resistant MV4-11 cells (AID 1963824). Further: nearly all actives have a fitted effect of over 35% in size. The note with it: SYKi-resistant MV4-11 viability, CellTiter-Glo, 72 h; series mostly up to 45 µM. In outline:
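SYK-inhibitor-resistant MV4-11 AML cells were seeded at 500 per well onto compound and cultured 72 hours (37 °C, 5% CO2). CellTiter-Glo was then added, and after 10 min at room temperature, luminescence gave viability.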
Background: Quantitative high-throughput screening tests each substance at several concentrations.

Records with an inconclusive call do not appear. Activity calls are given as the source filed them. The call rests on the fitted dose curve; in most records, active means well fitted cell-killing curve with a large enough effect; inconclusive means small, poorly fitted or top-dose-only effect, or effect the other way; inactive means no such curve, though single readings can be large or run the other way.
Potency means the concentration at half of the fitted maximal effect.

Take `CCC(C)/C=C(C)/C=C/C1=CC2=C(Cl)C(=O)C(C)(OC(C)=O)C(=O)C2(O)C(OC)O1` (stereo unspecified): the Potency in experiment [1] was 11.2 µM (active); in experiment [2] it was 7.96 µM (active).
On to `CNS(=O)(=O)c1ccccc1Nc1nc(Nc2ccc(N3CCN(C)CC3)cc2OC)ncc1Cl`, for which the figures for the Potency in experiment [1] and in experiment [2] were 0.0206 µM (active) and 0.0366 µM (active), respectively.
Turning to `C/C=C(/C)C(=O)OC1CC(C)(C)CC2C3=CCC4C5(C)CCC(OC6OC(C)C(OC7OC(C(=O)O)C(O)C(OC8OC(CO)C(O)C(O)C8OC8OC(CO)C(O)C(O)C8O)C7O)C(O)C6O)C(C)(C)C5CCC4(C)C3(C)C(OC(=O)/C=C/C=C/C=C/CCC)C(OC(C)=O)C12CO` (stereo unspecified), the viability (% of control) in experiment [1] is 68.8% [at 9.25 µM] (inactive). Moreover, the viability, % of control in experiment [2] was 73.3% [at 9.25 µM] (inactive).
